Reference: PubChem BioAssay
Calls of active or inactive are those of the source.

What was measured:
Albumin (Bos taurus) = Albumin (Bos taurus) (UniProt P02769); assay: compounds binding labelled BSA control protein – biochemical, small-molecule microarray, Alexa647 label, 635/667 nm fluorescence, artefact control for SMM control protein annotation, profiling panel (AID 1118); conditions: BSA-A647 binding, fluorescence 635 nm, higher = more signal;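 note: score merges 667 nm emission intensity and signal-to-noise per printed compound spot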
[1] = probe aXIP binding to arrayed compounds – biochemical, NeuroSMM set, 635/667 nm fluorescence, primary screen (AID 1119); conditions: small-molecule microarray, higher = more signal, called active from +8 up or from −8 down;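 note: probe is the protein aXip251-270 applied at 1 µg/mL to compound-printed slides; binding of probe to printed compounds measured as 667 nm fluorescence plus signal to noise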
[2] = probe aNOTCH3 binding on compound microarray – biochemical, small-molecule microarray, 635/667 nm fluorescence, primary screen (AID 1120); conditions: higher = more signal;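 note: probe is a biotin-tagged antibody raised against NOTCH3 rather than NOTCH3 protein; score merges spot fluorescence near 667 nm with spot signal to noise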
[3] = probe aNOTCH2 binding on compound microarray – biochemical, small-molecule microarray, 635/667 nm fluorescence, primary screen (AID 1121); conditions: higher = more signal;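 note: score merges feature fluorescence read at 667 nm with its signal to noise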
[4] = molecular target: Carbonic anhydrase 2 (Homo sapiens) (UniProt P00918); assay: compounds binding carbonic anhydrase 2 – biochemical, small-molecule microarray, Alexa647-labelled CAII, profiling panel (AID 1122); conditions: CAII-A647 binding fluorescence, higher = more signal
[5] = COS7 lysate on small-molecule microarray, probe aHis, 635 nm (AID 1123); conditions: COS7 cell lysate, fluorescence, higher = more signal;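 note: z-score combines 667nm fluorescence intensity with signal-to-noise per printed compound spot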
[6] = probe aLAP1 signal on lysate-treated microarray – cell lysate, small-molecule microarray, COS7 lysate, primary screen (AID 1124); conditions: probe aLAP1, fluorescence, higher = more signal;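 note: lysate comes from COS7 cells expressing LAP1 and is applied at 0.3 µg/mL; score merges spot fluorescence near 667 nm with signal-to-noise over triplicate slides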
Sam68 (KHDRBS1) = assay: compounds binding KHDRBS1 protein – biochemical, small-molecule microarray, 635 nm fluorescence, primary screen (AID 1125); conditions: higher = more signal;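 note: score merges 667 nm channel intensity with signal to noise over triplicate slides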
[7] = test system: Chordin-like protein 2 (CHRDL2); assay: compounds binding chordin-like 2 – biochemical, small-molecule microarray, 635 nm fluorescence, primary screen (AID 1126); conditions: fluorescence 635 nm, higher = more signal;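 note: printed compound slides probed with Chrdl2 protein at 4 µg/mL for 1 h at 4 C; score merges 667 nm emission intensity with signal to noise over three replicate slides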
[8] = molecular target: Concanavalin-A (Canavalia ensiformis) (UniProt P02866); assay: compounds binding concanavalin A lectin – biochemical, small-molecule microarray, Alexa647 label, 635 nm, artefact control for SMM control protein annotation, primary screen (AID 1127); conditions: ConA-A647 binding fluorescence, higher = more signal;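 note: z combines 667 nm emission intensity with signal-to-noise across three replicate slides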
Sequence of Concanavalin-A (Canavalia ensiformis) (P02866 whole entry, looked up): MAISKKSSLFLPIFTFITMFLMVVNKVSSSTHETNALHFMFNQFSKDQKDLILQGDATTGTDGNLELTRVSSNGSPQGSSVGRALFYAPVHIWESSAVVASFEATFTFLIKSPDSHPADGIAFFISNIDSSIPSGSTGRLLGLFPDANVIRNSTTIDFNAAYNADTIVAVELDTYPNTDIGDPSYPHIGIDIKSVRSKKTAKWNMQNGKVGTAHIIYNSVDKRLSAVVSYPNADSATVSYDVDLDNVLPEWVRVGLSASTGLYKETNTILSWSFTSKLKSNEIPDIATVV

Sequence of Albumin (Bos taurus) (P02769 whole entry, looked up): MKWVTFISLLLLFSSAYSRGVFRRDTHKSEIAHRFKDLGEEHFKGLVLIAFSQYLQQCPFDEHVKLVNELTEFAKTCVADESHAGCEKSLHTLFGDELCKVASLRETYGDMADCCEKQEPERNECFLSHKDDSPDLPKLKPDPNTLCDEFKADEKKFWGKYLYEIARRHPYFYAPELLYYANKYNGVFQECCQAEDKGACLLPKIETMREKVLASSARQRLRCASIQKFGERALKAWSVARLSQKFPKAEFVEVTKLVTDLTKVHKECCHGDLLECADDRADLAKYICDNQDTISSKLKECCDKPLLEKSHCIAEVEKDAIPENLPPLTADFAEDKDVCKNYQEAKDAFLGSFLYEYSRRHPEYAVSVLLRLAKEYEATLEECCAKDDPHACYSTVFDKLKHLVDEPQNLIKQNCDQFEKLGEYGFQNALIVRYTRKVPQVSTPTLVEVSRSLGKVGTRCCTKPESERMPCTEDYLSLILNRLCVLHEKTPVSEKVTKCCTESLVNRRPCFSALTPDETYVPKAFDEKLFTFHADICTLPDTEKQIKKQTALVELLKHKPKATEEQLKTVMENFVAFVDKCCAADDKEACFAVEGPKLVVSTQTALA

Row | Compound | composite z-score (Albumin (Bos taurus)) | composite Z-score [1] | composite z-score [2] | composite z-score [3] | composite z-score [4] | composite z-score [5] | composite z-score [6] | composite z-score (Sam68 (KHDRBS1)) | composite z-score [7] | composite z-score [8]
1 | CC(C)N1C(=O)c2ccccc2[C@](C)(C(=O)NCCCN(C)C)[C@@H]1c1ccc(CO)cc1 | 0.222 | -0.264 (inactive) | -0.149 | -0.0903 | 0.526 | 1.45 | 1.01 | -0.283 | -0.85 | -1.41
2 | O=C1O[C@H](c2ccccc2)[C@H](c2ccccc2)N2[C@H]1[C@@H](C(=O)NC[C@H](O)c1ccccc1)[C@]1(C(=O)Nc3ccc(C#CC4=CCCCC4)cc31)[C@H]2c1ccc(O)cc1 | 0.296 | -1.22 (inactive) | 0.0112 | -0.124 | 0.397 | 1.98 | 0.826 | 1.29 | 0.594 | 1.09
3 | CCCC[C@@H]1C[C@H]1[C@@H](NC(=O)c1ccccc1)c1ccc(-c2ccccc2)cc1 | 0.891 | -0.0708 (inactive) | -0.0647 | -0.128 | 0.498 | 1.17 | -0.146 | 0.893 | -0.995 | 0.147
4 | O=C1O[C@@H](c2ccccc2)[C@@H](c2ccccc2)N2[C@@H](c3ccc(O)cc3)[C@]3(C(=O)Nc4ccc(C#CCCO)cc43)[C@@H](C(=O)N3CCCCCCC3)[C@H]12 | -0.126 | 5.37 (inactive) | 1.3 | 0.612 | 0.766 | 3.26 | 0.991 | 1.16 | 1.43 | 0.884
5 | CN(C)CCCCNC(=O)[C@@H]1C[C@@H]2C(=O)N[C@@H](CCCCN)C(=O)N2[C@@H]1c1cccc(OCCO)c1 | -0.564 | 0.703 (inactive) | -0.0918 | 0.0072 | 0.42 | 2.85 | 0.429 | -0.266 | -0.0061 | 0.344
6 | C=C(CCCC)C(=O)CC[C@H](OC(=O)c1ccccc1-c1ccccc1C(=O)O)c1ccc(CO)o1 | 0.734 | 0.0663 (inactive) | -0.0014 | -0.14 | 0.15 | 0.455 | 0.645 | 1.29 | 0.82 | 0.933
7 | Cc1ccc(S[C@]2(C(=O)NCCCN(C)C)CC(=O)N(Cc3ccccc3)[C@@H]2c2ccc(CO)cc2)cc1 | -0.173 | -0.72 (inactive) | -0.279 | 0.027 | 0.621 | 0.018 | 0.973 | -0.145 | -0.85 | -0.785
8 | C[N+](C)(C)CCCCNC(=O)[C@H]1C[C@H]2C(=O)N3CCC[C@H]3C(=O)N2[C@H]1c1ccc(O)cc1 | -0.926 | -0.388 (inactive) | 0.0793 | -0.0449 | 0.627 | 2.08 | 0.625 | 0.895 | 1.21 | 1.09
9 | CC(C)(C)OC(=O)CC[C@]1(C(=O)NCC(O)CO)N=C(c2ccc(OCCCO)cc2)O[C@H]1c1ccccc1CN=[N+]=[N-] (stereo not given in full) | 0.906 | 1.27 (inactive) | 0.883 | 0.382 | 0.747 | 2.82 | 1.58 | 1.16 | 0.0916 | 1
10 | O=C(NCC(O)CO)[C@]1(CCS(=O)(=O)c2ccccc2)N=C(c2ccc(OCCCO)cc2)O[C@@H]1c1ccccc1 (stereo not given in full) | 1.11 | -0.262 (inactive) | -0.095 | -0.0392 | 0.761 | 3.41 | 0.944 | 1.23 | -1.41 | 0.87
11 | C=C(CCCC)/C(=C/C[C@H](OC(C)=O)c1ccc(CO)o1)c1cc(C(=O)OC)ccc1OC | 0.588 | 0.297 (inactive) | 0.133 | -0.149 | 0.694 | 0.699 | 0.53 | 1.17 | 0.323 | 0.902
12 | C=CC[C@@]1(C(N)=O)N=C(c2ccc(OCCCO)cc2)O[C@@H]1c1ccccc1N=[N+]=[N-] | 0.225 | -0.56 (inactive) | 0.116 | 0.468 | 0.555 | 1.64 | 1.82 | 0.934 | 1.16 | 0.126
13 | COC(=O)[C@@]1(Cc2ccc(OC)cc2)[C@H]2c3cc(C(=O)N(C)C)n(CCSCCO)c3C[C@H]2CN1C(=O)c1ccccc1 | 0.905 | -0.786 (inactive) | 0.182 | 0.407 | 0.844 | 2.4 | -0.0747 | 1.23 | -0.186 | 1.13
14 | CCN(CC)c1ccc(N2CC=CC34O[C@@H]5C=CCOC(=O)[C@@H]5[C@H]3C(=O)N(CCCCCO)[C@@H]4C2=O)cc1 (stereo not given in full) | 0.347 | 1.21 (inactive) | -0.193 | -0.146 | 0.861 | 1.17 | 1.04 | -0.0514 | -1 | -1.47
15 | CN1C(=O)C2C=CC(C(O)c3ccc(Br)cc3)N(Nc3ccccc3)C2C1=O (stereo not given) | 0.768 | 0.304 (inactive) | 0.145 | 0.0498 | 0.678 | 0.991 | 0.204 | 0.168 | -0.723 | -0.597
16 | COc1cc(NN2C(C(O)c3ccccc3)C=CC3C(=O)N(c4ccccc4)C(=O)C32)cc(OC)c1OC (stereo not given) | 0.923 | 0.153 (inactive) | 0.569 | -0.124 | 0.831 | 3.3 | 0.263 | 1.31 | -0.0912 | 0.919
17 | NC(=O)[C@@]1(CCS(=O)(=O)c2ccccc2)N=C(c2ccc(OCCCO)cc2)O[C@H]1c1ccccc1 | 0.737 | -0.0775 (inactive) | 0.0793 | -0.0531 | 0.801 | 2.86 | 0.821 | 1.2 | -1.12 | 1.14

Row | Compound | composite z-score (Albumin (Bos taurus)) | composite Z-score [1] | composite z-score [2] | composite z-score [3] | composite z-score [4] | composite z-score [5] | composite z-score [6] | composite z-score (Sam68 (KHDRBS1)) | composite z-score [7] | composite z-score [8]
18 | CCCC[C@@H]1C[C@H]1[C@@H](NC(=O)c1ccccc1)c1ccccc1 | 0.0945 | 0.103 (inactive) | 0.667 | 0.253 | -0.0524 | 0.506 | -0.159 | 0.138 | -0.608 | -0.482
19 | Oc1ccc2cc[n+](Cc3cccc(OC(F)(F)F)c3)cc2c1 | -0.192 | 0.587 (inactive) | -0.215 | -0.117 | 0.853 | 1.58 | 0.0966 | -0.28 | 0.959 | 0.373
20 | O=C1C2C=CC(C(O)c3ccc(B(O)O)cc3)N(Nc3ccc([N+](=O)[O-])cc3)C2C(=O)N1c1ccccc1 (stereo not given) | 0.832 | 0.142 (inactive) | 0.172 | -0.0439 | 0.654 | 2.02 | 0.588 | 1.32 | 0.262 | 0.738
21 | NC(=O)[C@]1(Cc2ccccc2)N=C(c2ccc(OCCCO)cc2)O[C@@H]1c1ccccc1 | 0.532 | 0.702 (inactive) | 0.106 | 0.0959 | 0.865 | 2.53 | 0.583 | 0.827 | -0.0464 | 0.587
22 | C=CCN1C(=O)[C@@]2(O[C@@H](CCO)[C@H]([Si](C)(C)c3ccc(OC)cc3)[C@H]2C)c2cc(NC(C)=O)ccc21 | -0.0164 | 0.347 (inactive) | 0.307 | -0.044 | 0.366 | 2.57 | 0.423 | 1.33 | 0.835 | 0.915
23 | CCCNC(=O)[C@@]1(c2ccc([N+](=O)[O-])cc2)CC(=O)N(CC23CC4CC(CC(C4)C2)C3)[C@@H]1c1ccc(CO)cc1I | 0.41 | 0.609 (inactive) | 0.216 | 0.126 | 0.118 | 1.33 | 0.137 | 0.974 | -0.366 | 0.519
24 | [N-]=[N+]=NCc1ccccc1C[C@]1(C(=O)N2CCOCC2)N=C(c2ccc(OCCCO)cc2)O[C@H]1c1ccccc1 | 0.905 | 0.271 (inactive) | 0.0582 | -0.14 | 0.501 | 1.07 | 0.444 | 0.965 | -0.731 | 1.07
25 | NC(=O)NCC#Cc1ccc2c(c1)[C@]1(C(=O)N2)[C@H](C(=O)NC[C@H](O)c2ccccc2)[C@H]2C(=O)O[C@H](c3ccccc3)[C@H](c3ccccc3)N2[C@@H]1c1ccccc1OCCO | 0.308 | 0.15 (inactive) | -0.0003 | -0.164 | 0.539 | 1.54 | 0.564 | 0.854 | -0.769 | 0.913
26 | O=C1C[C@@](C(=O)O)(c2ccc([N+](=O)[O-])cc2)[C@@H](c2ccc(CO)cc2I)N1CC12CC3CC(CC(C3)C1)C2 | 0.776 | 0.235 (inactive) | -0.132 | 0.0808 | 0.64 | 1.63 | 0.945 | 0.993 | -1.42 | 1.09
27 | CC(C)NC(=O)[C@@H]1c2ccccc2C(=O)N(C2CCCCC2)[C@H]1c1ccc(CO)cc1 | -0.338 | -0.101 (inactive) | -0.0731 | -0.0326 | 0.336 | 1.47 | -0.0044 | 0.77 | -0.329 | 0.661
28 | CCOC1=C2C(c3ccc(C)cc3)N(S(=O)(=O)c3ccc(C)cc3)CC2n2c(=O)n(-c3ccccc3)c(=O)n2C1 (stereo not given) | 0.495 | 0.193 (inactive) | 0.125 | -0.0276 | 0.639 | 2.65 | 0.91 | 1.35 | 0.339 | 1.14
29 | O=C(NCc1ccccc1)[C@@H]1c2ccccc2C(=O)N(C2CCCCC2)[C@H]1c1ccc(CO)cc1 | 0.654 | 0.142 (inactive) | -0.112 | -0.286 | 0.795 | 0.642 | 1.78 | 0.467 | -0.475 | 0.335
30 | C=C[C@@H](C)[C@@H](OC(=O)Nc1ccc(OC)cc1)c1ccc(O)c2ccccc12 | 0.199 | 0.725 (inactive) | -0.155 | -0.183 | 0.283 | 0.516 | -0.0028 | 0.349 | 0.897 | 0.323
31 | COCCCNC(=O)[C@@]1(Cc2ccccc2I)c2ccccc2C(=O)N(Cc2ccccc2)[C@H]1c1ccc(CO)cc1 | -1.09 | -0.0662 (inactive) | -0.265 | -0.162 | 0.574 | 0.817 | -0.665 | 0.337 | -1.47 | -1.3
32 | O=C1OCCC=C[C@H]2OC34C=CCN(CCN5CCOCC5)C(=O)[C@H]3N(CCO)C(=O)[C@@H]4C12 (stereo not given in full) | -0.188 | -0.7 (inactive) | 0.16 | -0.202 | 0.72 | -0.219 | -0.193 | -1.08 | 0.112 | -0.916
33 | COc1ccc([Si](C)(C)[C@@H]2[C@@H](CCO)O[C@]3(C(=O)N(Cc4cccc(N5CCCCC5=O)c4)c4ccccc43)[C@H]2C)cc1 | 0.532 | 0.6 (inactive) | 0.134 | -0.123 | 0.361 | 1.06 | 0.0492 | 1.29 | 0.128 | 0.961
34 | CCCNC(=O)[C@@]1(C)c2ccccc2C(=O)N(Cc2cc(C(F)(F)F)cc(C(F)(F)F)c2)[C@H]1c1ccc(CO)cc1 | -0.549 | 0.147 (inactive) | -0.198 | -0.114 | 0.671 | 1.68 | 0.458 | 0.356 | -1.08 | -0.082
